Out of some 52,000 compounds screened, about 1,700 (3.3%) were called active. The list comes from a sample in which actives are over-represented; it also holds similar structures and randomly drawn compounds. Values without a mark were called inactive. Rule as the data show it: active = survival mostly below about 52% (no sharp cut-off); inactive = mostly above about 56%.
System: Wild type
Assay: growth inhibition of S. aureus wild type versus tarO mutant, primary screen, teichoic acid synthesis inhibitors, RN4220, OD600 (AID 463173)
Conditions: S. aureus RN4220 wild type/DeltatarO growth, OD600, 18 h, hits give low values, screened at 18.75 µg/mL (by protocol)

`CCOc1ccccc1NC(=O)Cn1nc2c3cc(F)ccc3n(Cc3cccc(C)c3)cc-2c1=O` was tested. Which survival did it give?
The survival was 81%.

`O=C(Nc1cccc2cccnc12)c1ccc(-c2cccc(Cl)c2)o1` was tested. Which survival did it give?
The survival was 0% (active).

Which survival does the source give for `CCc1ccc(C2NC(=O)c3[nH]nc(-c4cccc(OC)c4)c32)cc1` (stereo unspecified) here?
Its survival is 74%.

Which survival does the source give for `Cc1ccc(C(=O)CSc2nnc(-c3ccccc3)n2-c2ccccc2)cc1` here?
Its survival is 79%.

Which survival does the source give for `COc1ccccc1CNC(=O)c1cnc2sc(N3CCOCC3)nn2c1=O` here?
The survival was 153%.

How did the survival turn out when `CN1/C(=C2/SC(=O)N(Cc3ccccc3)C2=O)Sc2ccccc21` was run?
The survival was 118%.

Which survival does the source give for `CCOC(=O)c1[nH]c(C)c(CCC(=O)Nc2c(C)cc(C)cc2C)c1C` here?
The survival was 127%.

Which survival does the source give for `Cc1c(C(=O)N2CCCC2)oc2c1-c1nn(CC(=O)NCc3cccc(F)c3)cc1CC2` here?
The survival was 85%.

How did the survival turn out when `O=c1[nH]cc(COCC(F)(F)C(F)F)c(=O)[nH]1` was run?
Its survival is 111%.

Which survival does the source give for `O=C(CCSCc1ccccc1Cl)NCc1ccc(F)cc1Cl` here?
Its survival is 0% (active).

For `Cc1nnc(SCC(=O)N(C2CCCCC2)C2CCCCC2)[nH]c1=O`, which survival is on record?
The survival was 117%.

With `COc1ccccc1N1CCN(c2nc3ccc(C)cc3nc2-n2nc(C)cc2C)CC1` as the molecule, how does the survival read?
The survival was 0% (active).

With `COc1ccc(-c2csc(=Nc3ccccc3)n2CCO)cc1F` as the molecule, how does the survival read?
The survival was 63%.

Which survival does the source give for `Cc1ccc(Sc2c(C)nn(-c3ccccc3)c2OC(=O)CC(C)C)cc1` here?
The survival was 45%.

How did the survival turn out when `CCCCn1cc(S(=O)(=O)c2ccc(CC)cc2)c(=O)c2cc(F)c(N3CCOCC3)cc21` was run?
The survival was 73%.

With `O=[N+]([O-])c1ccc(S(=O)(=O)NCc2nc3cccnc3n2Cc2ccccc2Cl)cc1` as the molecule, how does the survival read?
The survival was 74%.

Which survival does the source give for `CC(C)(C)C(=O)NCCc1nc2ccccc2n1CCCCOc1ccc(Cl)cc1` here?
The survival was 28%.

How did the survival turn out when `COc1ccc(OC(=O)c2cc(-c3ccc4c(c3)OCCO4)on2)cc1` was run?
Its survival is 109%.

How did the survival turn out when `CCOc1ccc(-n2c(SCC(=O)Nc3cc(C)ccc3C)nc3c([nH]c4ccccc43)c2=O)cc1` was run?
The survival was 59%.

How did the survival turn out when `COc1ccc(C(CC(=O)Nc2ccc(C(C)=O)cc2)N2Cc3ccccc3C2=O)cc1` (stereo unspecified) was run?
The survival was 88%.

`Cc1ccc(CNc2ncnc3c2cnn3-c2ccc(C)cc2C)cc1` was tested. Which survival did it give?
The survival was 73%.

With `CCOC(=O)C1CCN(C(=O)c2ccc3c(c2)sc2nc(-c4ccccc4)cn23)CC1` as the molecule, how does the survival read?
The survival was 42%.

Which survival does the source give for `Cc1nn(-c2ccccc2)c2sc(C(=O)Nc3ccccc3Br)cc12` here?
Its survival is 7% (active).

For `Cc1ccc(CCNC(=O)Cn2ncc3c([nH]c4ccc(C)cc43)c2=O)cc1`, which survival is on record?
Its survival is 131%.

Which survival does the source give for `Cc1ccccc1NC(=O)CSc1nc(-c2ccc(F)cc2)nc2c1Cc1ccccc1O2` here?
The survival was 77%.

Which survival does the source give for `COC(=O)C1CCN(C(c2ccccc2Cl)c2sc3nc(-c4ccco4)nn3c2O)CC1` (stereo unspecified) here?
Its survival is 80%.

`Cn1c(=O)oc2cc(S(=O)(=O)CCC(=O)NCc3ccc(Cl)cc3)ccc21` was tested. Which survival did it give?
Its survival is 74%.

Which survival does the source give for `Cc1cccc(NC(=O)C2CCN(S(=O)(=O)c3ccc4c(c3)CCCN4C(=O)C3CCC3)CC2)c1` here?
The survival was 74%.

Which survival does the source give for `CS(=O)(=O)c1ccccc1-c1nnc(NC(=O)c2ccc3c(c2)OCCO3)o1` here?
Its survival is -6% (active).

`O=S1(=O)C=C(Sc2nnnn2-c2ccccc2)c2ccccc21` was tested. Which survival did it give?
Its survival is -1% (active).

Which survival does the source give for `CCN1CCN(c2cc(C)c3cc(NC(=O)c4cccc(Cl)c4)ccc3n2)CC1` here?
The survival was 57%.

How did the survival turn out when `COc1ccc(-c2nc3ccccc3o2)cc1NC(=O)COc1ccc(C(C)(C)C)cc1` was run?
Its survival is 2% (active).

With `CCCCn1c(NCc2ccc(OC)cc2O)nc2ccccc21` as the molecule, how does the survival read?
The survival was 88%.

`CC(=O)Nc1c(C)nn(-c2ccccc2)c1N1CCC(C(=O)NCc2ccccc2Cl)CC1` was tested. Which survival did it give?
Its survival is -4% (active).

`O=C(O)c1ccc(Cn2cnc3cccnc32)cc1` was tested. Which survival did it give?
Its survival is 55%.

For `CCOC(=O)c1c(Nc2cccc(O)c2)nnc(-c2ccccc2)c1-c1ccccc1`, which survival is on record?
Its survival is 44%.

For `CC1CCc2nc3ncn(Cc4ccc(Cl)cc4)c(=O)c3cc2C1` (stereo unspecified), which survival is on record?
The survival was 80%.

Which survival does the source give for `CCCCOc1ccc(C(=O)Nc2sc3c(c2C(=O)OCC)CCCCC3)cc1` here?
Its survival is 38%.

How did the survival turn out when `Cn1c(=O)n(C)c2cc(N3CCOCC3)c(NC(=O)c3ccc(C(C)(C)C)cc3)cc21` was run?
Its survival is 75%.

How did the survival turn out when `Cc1ccc(C(=O)ON=C2CCN(C)CC2)cc1` was run?
The survival was 108%.

`Cc1ccc(-c2nc3ccccn3c2Nc2ccc3c(c2)OCO3)o1` was tested. Which survival did it give?
The survival was 48%.

How did the survival turn out when `CC1CCN(S(=O)(=O)c2cc(C(=O)N3CCN(c4ccccc4F)CC3)n(C)c2)CC1` was run?
Its survival is 65%.

For `Cc1cccc(C2C=C(c3ccc(C)c(C)c3)Nc3nnnn32)c1` (stereo unspecified), which survival is on record?
Its survival is 1% (active).

With `N#C/C(=C\c1ccccc1)C(=O)Nc1sc2c(c1C(N)=O)CCC2` as the molecule, how does the survival read?
Its survival is 75%.

For `COc1ccc(OC)c(CCNC(=O)c2cc3cccc4c3n2CCS4)c1`, which survival is on record?
Its survival is 71%.

For `Cc1ccc(-n2c(SCCC(C)C)nc3sc4c(c3c2=O)CC(C)(C)OC4)cc1`, which survival is on record?
Its survival is 76%.

`CCn1cc(S(=O)(=O)c2ccccc2)c(=O)c2cc(F)c(F)cc21` was tested. Which survival did it give?
The survival was 82%.

For `COc1ccc(C)cc1NC(=O)c1nnn(CC(=O)Nc2c(C)cccc2C)c1N`, which survival is on record?
The survival was 74%.

`CCN1CCN(CC2CCCCC2)CC1` was tested. Which survival did it give?
Its survival is 102%.

`CCc1ccc(C(=O)c2cn(CC(=O)Nc3ccc(OC)c(Cl)c3)c3nc(C)ccc3c2=O)cc1` was tested. Which survival did it give?
The survival was 119%.

For `CCc1nc2ccccc2n1CCO`, which survival is on record?
The survival was 101%.

For `O=C(NCc1ccccc1)c1cc(Sc2cccc(Cl)c2)nc2ccccc12`, which survival is on record?
The survival was 78%.

With `CCc1cccc(NC(=O)CSc2ncc3c(n2)-c2ccccc2N(Cc2ccccc2C)S3(=O)=O)c1` as the molecule, how does the survival read?
The survival was 0% (active).

With `Cc1cccc(-c2noc(CN(C(=O)COc3ccc(C(C)C)cc3)C(C)C)n2)c1` as the molecule, how does the survival read?
Its survival is 3% (active).

`Cc1cccc(N2CCN(C(=O)c3ccc4nc(N5CCC(C)CC5)sc4c3)CC2)c1C` was tested. Which survival did it give?
Its survival is 1% (active).

With `CCOC(=O)c1c(C)oc2c1c(O)c(N=O)c1ccccc12` as the molecule, how does the survival read?
The survival was 7% (active).

For `COC(=O)c1sccc1S(=O)(=O)N1CCN(c2cccc(C)c2C)CC1`, which survival is on record?
The survival was 67%.

`COc1ccc(-c2cc(C(F)(F)F)nc(SCC(=O)N(C)Cc3ccccc3)n2)cc1OC` was tested. Which survival did it give?
Its survival is 45%.

How did the survival turn out when `CCOC(=O)c1sc(NC(=O)c2c(-c3ccccc3)c(-c3ccccc3)nn(C)c2=O)nc1C` was run?
Its survival is 71%.

Which survival does the source give for `Cn1nnnc1SCCNCc1ccccc1OCc1ccc(Cl)cc1Cl` here?
Its survival is 56%.

Which survival does the source give for `CCN1CCN(c2c(S(=O)(=O)c3ccccc3)cnc3ccc(Cl)cc23)CC1` here?
Its survival is 119%.

For `CCOc1ccc(C(c2c(O)cc(C)n(Cc3ccco3)c2=O)N2CCN(C)CC2)cc1` (stereo unspecified), which survival is on record?
Its survival is 66%.

With `CCOC(=O)c1ccc(N2C(=O)c3n[nH]c(-c4ccco4)c3C2c2ccc(C)cc2)cc1` (stereo unspecified) as the molecule, how does the survival read?
Its survival is 32%.

Which survival does the source give for `CCOC(=O)c1c(Oc2ccc(C(=O)OC)cc2)nnc(-c2ccccc2)c1-c1ccccc1` here?
Its survival is 87%.

For `CCOC(=O)Cn1nc(N2CCN(c3ccc(F)cc3)CC2)ccc1=O`, which survival is on record?
Its survival is 73%.

`CCC(CO)Nc1ncnc2c1cnn2-c1ccc(C)cc1` (stereo unspecified) was tested. Which survival did it give?
The survival was -6% (active).

For `CCn1c(SCC#N)nnc1-c1ccc(S(=O)(=O)N2CCCC2)cc1`, which survival is on record?
Its survival is 100%.

For `O=C(CCn1ccc2cc(S(=O)(=O)N3CCCC3)ccc21)NCc1ccccc1F`, which survival is on record?
Its survival is 83%.

`C#CCn1c(COc2ccccc2C)nc2ccccc21` was tested. Which survival did it give?
The survival was 115%.

With `Cc1ccc(NC(=O)C(Cc2ccccc2)n2cccc2)cc1C` (stereo unspecified) as the molecule, how does the survival read?
Its survival is 13% (active).

For `COc1cccc(NC(=O)N(Cc2cn(C)c3ccccc23)C2CCCCCC2)c1`, which survival is on record?
The survival was 0% (active).

`CC(O)c1nc2ccccc2n1Cc1ccccc1` (stereo unspecified) was tested. Which survival did it give?
Its survival is 100%.

`COc1cc(OC)c(NC(c2nnc(-c3ccccc3)o2)c2ccc(F)cc2Cl)cc1Cl` (stereo unspecified) was tested. Which survival did it give?
The survival was 66%.

How did the survival turn out when `CN(C(=O)c1c2c(nc3ccccc13)C(=O)N(C1CCCCC1)C2)c1ccc(F)cc1` was run?
Its survival is -3% (active).

How did the survival turn out when `Fc1ccc(-n2nc(-c3ccccc3)c3cnc4ccccc4c32)cc1Cl` was run?
The survival was 138%.

With `Cc1cccc(OCc2nc(CC(=O)Nc3ccc(Cl)cc3)cs2)c1` as the molecule, how does the survival read?
The survival was 92%.

With `COc1ccccc1-c1c(C)nn2c(N3CCN(c4ccccc4)CC3)cc(C)nc12` as the molecule, how does the survival read?
The survival was 70%.

`Cc1ccc(C(=O)NCCc2csc(-c3cccc(F)c3)n2)cc1C` was tested. Which survival did it give?
The survival was 78%.

Which survival does the source give for `COC(=O)c1ccc(NC(=O)c2cc(S(=O)(=O)N3CCOCC3)cn2C)cc1` here?
The survival was 84%.

`COc1ccc(C(=O)NCCN=C2NS(=O)(=O)c3ccccc32)cc1` was tested. Which survival did it give?
Its survival is 108%.

`Nc1ncc(S(=O)(=O)Nc2ccc(OC(F)(F)F)cc2)cn1` was tested. Which survival did it give?
The survival was 63%.

Which survival does the source give for `Cc1cc(C)c(NC(=O)CSc2ccnc(=O)[nH]2)c(C)c1` here?
The survival was 74%.

How did the survival turn out when `Cc1cccc(NC(=O)c2cc3c(=O)n(Cc4cccnc4)ccc3nc2C)c1` was run?
The survival was -3% (active).

For `O=C(Cn1ccc2cc(S(=O)(=O)N3CCCCC3)ccc21)NCc1cccc(Cl)c1`, which survival is on record?
The survival was 128%.

Which survival does the source give for `COc1ccc(-c2cccc(NS(=O)(=O)c3cc(C(F)(F)F)ccc3Cl)c2)nn1` here?
Its survival is 59%.

How did the survival turn out when `COc1ccccc1N1CCN(S(=O)(=O)c2c(C)nc3sc(C)c(C)n3c2=O)CC1` was run?
The survival was 85%.

`Cc1ccccc1Nc1sc(C(=O)c2ccc(F)cc2)c(N)c1C(=O)NCCc1ccccc1` was tested. Which survival did it give?
Its survival is 55%.

`CCc1nnc(SCc2ccc(F)cc2Cl)c2cc3sccc3n12` was tested. Which survival did it give?
The survival was 93%.

`O=C(c1cc2ccccc2oc1=O)N1CCCCCC1` was tested. Which survival did it give?
Its survival is 88%.

Which survival does the source give for `Cc1ccc2c(c1)cc1c(=O)n(Cc3ccc(Cl)cc3)nc(C)n12` here?
The survival was 97%.

Which survival does the source give for `CCCCN(C(=O)CCn1c(=O)oc2ccccc21)c1ccccc1` here?
Its survival is 71%.

For `CCCNC(=O)Cn1c(=O)c2cccn2c2cccnc21`, which survival is on record?
The survival was 89%.

How did the survival turn out when `Cc1ccnc(NC(c2cc(C)ccc2O)c2ccc3cccnc3c2O)c1` (stereo unspecified) was run?
Its survival is 3% (active).

Which survival does the source give for `CCC1=NN(C(=O)Cc2ccccc2)C(O)(c2ccccc2)C1` (stereo unspecified) here?
The survival was 107%.

Which survival does the source give for `Cc1ccccc1CN1c2ccccc2-c2nc(SCC(=O)NCCc3ccccc3)ncc2S1(=O)=O` here?
Its survival is 53%.

Which survival does the source give for `CCc1ccc(C(=O)CC2(O)C(=O)N(C(C)C)c3ccccc32)cc1` (stereo unspecified) here?
The survival was 111%.

Source: PubChem BioAssay AID463173 (ICCB-Longwood Screening Facility, Harvard Medical School, 2010)
